KDM5B inhibitor – blocks human KDM5B histone demethylase activity | KDM5B demethylase, FDH-coupled NADH fluorescence (FDH is formaldehyde dehydrogenase) | Potency, µM (doses to about 57.7 µM), most hits filed as inhibitors | 220,000 tested, 2.6% active | AID 1347165; further: potency means the concentration at half of the fitted maximal effect; 0% is about no effect; nearly all actives have a fitted effect of over 70% in size
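Inhibition is measured as reduced NADH fluorescence generation from FDH coupling to formaldehyde release. Truncated KDM5BΔAP at 200 nM final acts on H3K4me3 peptide (12.5 µM in substrate mix) in pH 7.5 HEPES buffer with Tween-20, 30 min, room temperature.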
SNCA expr inh – SNCA gene expression inhibition; HEK-293 SNCA-luciferase knock-in, luminescence, 24 h; Potency, µM (highest dose often 57.2 µM), without a hit: top-dose activity change, negative = inhibition, usual class: inhibitors; 140,000 tested, 0.17% active; AID 1671194;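 further: potency means the concentration at half of the fitted maximal effect; plate controls were DMSO cells for no effect and cell-free wells for full effect; nearly all actives have a fitted effect of over 45% in size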
HEK293 viab – counter-screen for SNCA expression inhibitors: cell viability. AID 1671193. Potency, µM (titrated, usually from 57.1 µM), for the others: at the highest dose activity change, negative = cytotoxicity, hits mostly cytotoxic. 150,000 tested, 0.12% active. HEK-293-SNCA-luc viability, GF-AFC fluorescence, 24 h;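 further: potency means the concentration at half of the fitted maximal effect; 0% = DMSO-treated cells and -100% = medium-only wells without cells; nearly all actives have a fitted effect of over 30% in size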
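HEK-293-SNCA-luc cells (1500/well) plated 24 h, then exposed 24 h to a dilution series; GF-AFC added 30 min at 37C, fluorescence 405/540 nm; normalised to medium-only and DMSO wells, Hill fit.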
IP6K1 inhibitor – blocks human inositol hexakisphosphate kinase 1 | IP6K1 kinase, ADP-Glo luminescence, 2 h; hits give low values | Q92551 | 140,000 tested, 0.81% active | AID 1645851 | activity change, % (series mostly up to about 58 µM); in the data active means activity change below about -25%; further: on the % scale 0 is the no-effect control and ±100 the full control effect
Target sequence (Q92551 whole entry, looked up): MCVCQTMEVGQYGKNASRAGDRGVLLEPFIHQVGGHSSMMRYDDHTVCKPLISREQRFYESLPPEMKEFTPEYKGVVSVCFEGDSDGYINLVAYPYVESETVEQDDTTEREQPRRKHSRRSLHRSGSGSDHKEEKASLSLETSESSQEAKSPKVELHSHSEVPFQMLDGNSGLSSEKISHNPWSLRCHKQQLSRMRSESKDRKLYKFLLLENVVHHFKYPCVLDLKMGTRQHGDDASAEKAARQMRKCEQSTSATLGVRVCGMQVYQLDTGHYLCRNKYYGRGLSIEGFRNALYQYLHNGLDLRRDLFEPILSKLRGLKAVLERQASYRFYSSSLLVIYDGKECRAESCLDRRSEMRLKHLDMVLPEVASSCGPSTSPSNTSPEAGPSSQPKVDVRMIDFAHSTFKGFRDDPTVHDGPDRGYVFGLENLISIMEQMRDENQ
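ADP-Glo luminescence measures ADP made by human IP6K1 during a 2 h RT reaction with ATP/IP6 (mix at 1.3 mM/130 uM); top library doses 57.5 and 19.1 uM final.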
Starred values were filed as active, the others as inactive; i = inactive; u = inconclusive; x = no result shown; + = active, no number; [ ] = another dose, or the depositor's remark. In the library only some 2.9% were active in any assay of this set; here they are far more common. Unless noted, the call rests on the fitted dose curve; in most records, active means well fitted curve in the direction sought with a large enough effect; inconclusive means small, poorly fitted or top-dose-only effect, or another doubt; inactive means no such curve, though single readings can be large; an effect the other way counts as inactive or inconclusive.

SMILES	KDM5B inhibitor	SNCA expr inh	HEK293 viab	IP6K1 inhibitor
Cc1noc(-c2cccs2)c1C(=O)NC(C)c1cccc2ccccc12 (centres undefined)	32µM*	-24%	6%	-8
COCCNC(=O)Cc1c[nH]c2ncc(-c3ccccc3)cc12	40µM*	-28%[87.6 µM]	7%[87.6 µM]	18
O=C(c1cccnc1N1CC2CC(C1)[C@H]1CCCC(=O)N1C2)N1CC=C(c2ccccc2)CC1 (some centres undefined)	32µM*	15%	-5%	5
O=S(=O)(N[C@H]1CO[C@H]2[C@@H]1OC[C@@H]2Nc1nccc(-c2cccs2)n1)c1cccs1	22µM*	-17%	-11%	3
Cc1nn(-c2nc3c(c(=O)n(CCCc4ccccc4)c(=O)n3C)n2C(C)C)c(C)c1C	i	x	x	x
Cc1ccc2[nH]c(=O)c(CCC(=O)N3CCCCC3)cc2c1	28µM*	177%	5%	10
Cc1ccccc1CN1CCc2nc(C(=O)NCCOc3ccccc3)oc2CC1	32µM*	-17%[87.6 µM]	2%[87.6 µM]	1
CC(C)(C)C(=O)OCC1CCC[N+]2(C)CCCCC12 (centres undefined)	i	x	x	x
Nc1nc(Nc2cc(Cl)cc(Cl)c2)nc(-c2cc3ccccc3o2)n1	i	x	x	x
CC1(COc2cccnc2)COc2ccc(C(=O)Nc3cccc(Cl)c3)cc2N1 (centres undefined)	14µM*	u	u	-2
O=C(CC[C@@H]1CNC(=O)[C@@H]2C[C@H](NCc3ccccn3)CN12)NCc1ccccc1	25µM*	-15%[87.6 µM]	-12%[87.6 µM]	-7
O=C(c1ccn[nH]1)N1CCC2(CC1)CC(N1CCN(c3ccccn3)CC1)CCO2 (centres undefined)	i	17%	3%	-12
Cc1cc(C(=O)N[C@H]2CCOC[C@H]2C2CCOCC2)cc(C)n1	i	-21%	-1%	8
O=C1COc2ccc(-c3ccccc3)nc2CN1CCOc1ccccc1	i	11%[87.6 µM]	2%[87.6 µM]	-5
O=C(CCC1CCN(S(=O)(=O)c2ccccc2)CC1)NCc1ccccc1	22µM*	-12%	3%	10
Cc1ccc(-c2ncc(NC(=O)c3cc(F)ccc3F)cn2)cc1	28µM*	86%	2%	1
COc1ccc2[nH]c(CNc3cc(C4CC(N)C4)nc(C)n3)cc2c1 (centres undefined)	20µM*	11%	1%	-11
CCOc1ccccc1C(=O)N1CCCN(c2cc(-c3ccc(Cl)cc3)[nH]n2)CC1	u	-29%	-18%	3
COc1cccc(NC(=O)N2CC[C@@H](CC(=O)O)[C@@H](CC3=NCCc4cc(OC)c(OC)cc43)C2)c1	i	14%	1%	-3
CN(C)C[C@@H]1CN(c2ncccn2)C[C@H]1NC(=O)c1cccc(F)c1	20µM*	-9%	u	4
COc1cccc(N2C(=O)NC(=NC3CCCC3)C23CCCN(Cc2cccn2C)C3)c1 (centres undefined)	i	-18%	-11%	-6
CC1(C)CNC(=O)c2nc(CCSCc3ccco3)[nH]c2C1	i	-16%	-5%	-5
O=S(=O)(Cc1ccc(Cl)cc1)Cc1ccnc(Cl)c1	i	x	x	x
COc1ccc(CCC(=O)N2CCCC(Cn3c(C)cnc3-c3ccncc3)C2)cc1 (centres undefined)	x	17%	2%	15
O=C(C1CC(=O)N(C2CCCC2)C1)N1CCN(c2ccc(Cl)cn2)CC1 (centres undefined)	32µM*	-1%	-9%	3
SMILES	KDM5B inhibitor	SNCA expr inh	HEK293 viab	IP6K1 inhibitor
O=C(COc1ccccc1F)Nc1ccc2oc(-c3ccc(F)cc3)nc2c1	i	x	x	x
Cc1ccc(C(=O)N2CCCC3(C2)Nc2cccnc2NC3=NCc2ccccc2)cn1 (centres undefined)	28µM*	-25%	-13%	1
COc1ccc(C2Cn3nnc(-c4nc(-c5cccc(Cl)c5)no4)c3CO2)cc1 (centres undefined)	u	1%	8%	6
Cc1cccc(OCC(=O)N2CCC(OC3CCN(C)CC3)CC2)c1	i	73%	0%	-8
Cc1ccc(NC(=O)c2ccc(N(Cc3ccccc3)S(C)(=O)=O)cc2)cc1	i	21%	2.8µM*	-8
Cc1noc(-c2ccn3c(CNC(=O)c4ccc(C)c(F)c4)nnc3c2)n1	3.5µM*	0%	-11%	13
COc1ccc(Nc2ccnc(N3CCN(C(=O)C4CCCC4)CC3)n2)cc1	x	-16%	-6%	6
O=C1NCC2(CCN(c3nccc(CCC(F)(F)F)n3)CC2)O1	20µM*	-10%	0%	-7
Cn1ccc(NC(=O)c2ccc3c(c2)NC(C)(CCCCc2ccccc2)CO3)n1 (centres undefined)	32µM*	-26%[87.6 µM]	-13%[87.6 µM]	4
COc1cc(F)ccc1-c1cc(C(=O)NCCc2cnc[nH]2)c2c(c1)N(C)CCO2	40µM*	4%[87.6 µM]	-24%[87.6 µM]	-18
O=C(Nc1ccc(Cl)cc1Cl)c1ccn2cncc2c1	35µM*	64%[87.6 µM]	-4%[87.6 µM]	0
COc1cccc(CC(=O)N2CCC3(CC2)N=C(c2ccc(C)cc2)NO3)c1	i	-17%	-20%	-4
COc1ccc2c(c1)CCN=C2C[C@H]1CN(C(=O)c2c(C)noc2C)CC[C@H]1CC(=O)O	22µM*	-5%	8%	7
O=C(c1nnc(CN2CCN(c3ccccn3)CC2)n1-c1ccccc1)N1CCC[C@@H]1c1nc2ccccc2[nH]1	u	0%	-2%	-1
COc1ccccc1-c1nc(C(=O)NCc2ccc(F)cc2)n2ccncc12	89µM*	0%	u	-12
CCNc1ncc(C(=O)N2CCCC(Nc3ccc(OC)cc3)C2)cn1 (centres undefined)	i	5%	11%	6
Cn1ncc2c(C(=O)NC3CCc4ccccc43)cc(-c3cccc(C(F)(F)F)c3)nc21 (centres undefined)	x	x	x	1
O=C(NCCc1ccc(Cl)cc1)c1nc(-c2ccc(F)cc2)c2ccccn12	25µM*	9%	-5%	-1
COc1ccccc1N1CCCc2ncc(C(=O)N(C)Cc3ccccc3)cc21	35µM*	-13%[87.6 µM]	-2%[87.6 µM]	-5
COc1ccc(-c2nccn3cc(C(=O)Nc4ccc(OC)c(OC)c4)nc23)cc1	i	13%	-19%	0
COc1ccccc1-c1ccnc(-c2nnc(C)n2C2CCCCC2)c1	u	-34%[87.6 µM]	-8%[87.6 µM]	-5
NC(=O)c1cc2c(nc1CCC1COc3ccccc3O1)CCC2 (centres undefined)	i	2%	-3%	8
COCCN1CCOc2nc(-c3cc4ccccc4o3)ncc2C1=O	u	8.9µM*	-5%[87.6 µM]	-6
Cc1ccc(C)c(S(=O)(=O)N2CCN(C3CCN(CCc4ccccc4)C3=O)CC2)c1 (centres undefined)	i	-16%	4%	2
Cn1nc(-c2nc(C3CCOC3)no2)cc1-c1ccccc1 (centres undefined)	i	-18%	4%	-4
SMILES	KDM5B inhibitor	SNCA expr inh	HEK293 viab	IP6K1 inhibitor
COCc1ccc2c(c1)c(OC(C)(C)C(=O)NCc1ccncc1)nn2CCC(C)C	u	u	-6%[87.6 µM]	-7
C=CCn1cc2c3c(cccc31)[C@H](CC(C)C)N[C@H](C(=O)NCCN(C)C)C2	32µM*	7%[87.6 µM]	0%[87.6 µM]	-6
CC(C)NC(=O)N[C@H]1CCN2C(=O)c3cc(/C=C/c4ccccc4)ccc3NC(=O)[C@H]12	35µM*	10%[87.6 µM]	1%[87.6 µM]	-9
C=CCn1c(=O)c2cnc(Nc3ccc(N4CCN(C)CC4)cc3)nc2n1-c1cccc(C(C)(C)O)n1	x	0.48µM*	u	6
CCOc1cccc(C(=O)Nc2ccc(-c3nc4ncccc4o3)cc2C)c1	i	83%	-6%	24
CC(C)c1noc(-c2cccn3c(CNC(=O)c4cc5ccccc5[nH]4)nnc23)n1	u	77%	-11%	6

Compound activity deposited in PubChem by National Center for Advancing Translational Sciences (NCATS).
